# Assay results taken from ChEMBL document CHEMBL3988442, “University of Dundee, Small-Polar-MMV Screening Library” (2021).
# The campaign covered roughly 48,000 compounds. About 13,000 (27%) showed an effect of 50% or more. The list shows a part of the results.
# Test system: Wolbachia pipientis
# Assay: Anti-Wolbachia Cell-Based Screen
# Assay type: functional
# Parameters: scale not given: in the data most compounds retested in dose-response had high values
# Conditions: 5 µM
row,Structure (SMILES),Percent Effect
1,CCOC(=O)c1ccc(CNC(=O)c2ccc(Cl)cn2)o1,-5.208%
2,N#CCCN(Cc1cccnc1)C(=O)c1cccc(-n2cnnn2)c1,-18.3%
3,CN(Cc1ccc(N(C)C)cc1)C(=O)CS(=O)(=O)c1ccc(Cl)cc1,-13.85%
4,CCn1cc(CN2CCC(c3ccncc3)CC2)cc1C#N,18.43%
5,CC(C)N(CC(=O)Nc1cccc(C(=O)N(C)C)c1)C1CC1,5.845%
6,CN(CCNc1ncc2c(n1)CCN2c1ccccc1)S(C)(=O)=O,7.395%
7,CC1CCCCN1c1nc2c(c(=O)[nH]1)CCN(Cc1ccc(O)cc1)C2 (stereo not drawn),108.9%
8,CC(C)CN1CCn2c(nc3cc(C(=O)NC(C)C)ccc32)C1,121.2%
9,COC(=O)[C@@H]1C[C@@H](O)CN1Cc1ccn(-c2ccc(F)cc2)n1,-13.47%
10,CC(C)c1nc2n(n1)CC(NCC(=O)NCCC1=CCCCC1)CC2 (stereo not drawn),-9.722%
11,Cc1ncncc1C(=O)N1CCCN(Cc2nccn2C(C)C)CC1,-12.73%
12,CCOc1ccnc(N2CCN(C(=O)CCc3cnn(C)c3)CC2)n1,-13.21%
13,Cc1nnc(CNC(=O)[C@@H]2C[C@H](NC(=O)C(C)(C)C)CN2C)[nH]1,-6.748%
14,CC(C)C(=O)N1Cc2ccccc2CC2(CCCN2C)C1 (stereo not drawn),90.17%
15,Cc1ccc(C2CCCN(C(=O)c3cnn(C)c3)C2)nc1 (stereo not drawn),105.1%
16,CC(CC(F)(F)F)NCc1ccccc1-n1ccnc1 (stereo not drawn),3.95%
17,c1ccc(Oc2ncccc2CNCc2ccccn2)cc1,6.646%
18,O=C(Cc1csc(-c2cccc(Cl)c2)n1)NCc1cccc(C(=O)O)c1,106.6%
19,Cl.Cl.O[C@@H]1C[C@@](CNCc2cccc(Cl)c2)(COc2cnccn2)C[C@@H]1O,-20.67%
20,CN(C)C(=O)c1cccnc1-c1ccc2c(c1)OCCO2,-4.201%
21,CN(C)CCO[C@H]1CN(CC2CC2)[C@@H]2CCCO[C@H]12.O=C(O)C(F)(F)F.O=C(O)C(F)(F)F,109%
22,Cc1cc(C)n(CC2CN(CC(=O)NC3CCCC3)CCO2)n1 (stereo not drawn),-2.568%
23,CCc1nnc(CN(CC)C(=O)CCc2scnc2C)o1,-3.701%
24,Cc1nnc2n1CC(CNc1ncnc3ccccc13)CC2 (stereo not drawn),-0.4612%
25,FC(F)(F)Sc1ccccc1NCc1nc(C2CC2)no1,0.6009%
26,CCOC(=O)N1CCN(C(=O)Cc2c(C)nc(C)[nH]c2=O)CC1,-14.69%

row,Structure (SMILES),Percent Effect
1,CC(C)CN1C(=O)CC[C@]12CC[C@@H](NC(=O)NCc1cccnc1)CC2.O=C(O)C(F)(F)F,100.3%
2,CCN1CCOCC12CCN(C(=O)C1CCC1)CC2.O=C(O)C(F)(F)F,107.9%
3,CC1=N[C@@]2(CC[C@@H]3CN(Cc4cccc(Cl)c4)C[C@@H]32)C(=O)N1CC1CC1.O=C(O)C(F)(F)F,106.8%
4,CNS(=O)(=O)c1cccc(CNC(=O)c2c(C)nn(C)c2C)c1,-2.541%
5,COC(=O)c1cccc(OCCn2nc(-c3cccs3)oc2=O)c1,2.853%
6,Cc1nn(C)cc1CNCc1ccc(N(C)C)cc1,119.7%
7,COc1ncccc1NC(=O)N(Cc1ccc(C)o1)C1CC1,-9.414%
8,CCC(C)(C)NC(=O)C[S+]([O-])Cc1csc(C2CCCC2)n1 (stereo not drawn),-6.862%
9,Cc1nnc2n1CCN(c1nc3ccccc3o1)C2,7.974%
10,Cc1csc(CNC(=O)N(C)Cc2cnn(C)c2)n1,7.256%
11,Cc1ccc(C(=O)N(C)CC(=O)N2CCCC2)c(C)c1,-3.926%
12,Cc1cccnc1NCCNC(=O)C1CCN(C(=O)N(C)C)CC1,-7.872%
13,Fc1ccccc1C1NCCc2cc3c(cc21)OCCO3 (stereo not drawn),96.06%
14,CCOC(C(=O)N1CCn2c(CC)nnc2C1)c1ccccc1 (stereo not drawn),26.72%
15,O=C(CCc1ccsc1)NS(=O)(=O)Cc1ccon1,-50.57%
16,COCC(c1cccc(C(F)(F)F)c1)N(C)C(=O)c1cc(C)n[nH]1 (stereo not drawn),-9.299%
17,COc1ccc(OCC2CCCN(c3nc(CO)cs3)C2)cc1 (stereo not drawn),99.62%
18,CNC(=O)c1nnn(-c2ccccc2F)c1-c1ccccn1,-7.96%
19,CCc1ncnc2c1CCN(C(=O)c1ccncc1F)CC2.O=C(O)C(F)(F)F,6.56%
20,CNC(=O)[C@@H]1C[C@@H](N)CN1Cc1cc2cc(C)cc(C)c2[nH]c1=O,3.33%
21,CCC1=N[C@@]2(CC[C@@H]3CN(CC4CC4)C[C@@H]32)C(=O)N1,9.591%
22,CCc1nnc(CN(C)c2nccc(CCC(F)(F)F)n2)o1,-5.519%
23,COc1cccc(CCNC(=O)CN2CCCC2c2noc(C)n2)c1 (stereo not drawn),-3.314%
24,CNC(=O)c1sc(C2CCCC2)nc1C,1.771%
25,COCC1c2c(cnn2CC2CCOCC2)CCN1Cc1ccoc1.O=C(O)C(F)(F)F.O=C(O)C(F)(F)F (stereo not drawn),-3.551%
26,Cc1nc(C)c(C(=O)N2CCc3nnc(C4CCCCN4C)n3CC2)s1 (stereo not drawn),78.92%

row,Structure (SMILES),Percent Effect
1,Cc1noc(CCCC(=O)NC(C)c2ccccn2)n1 (stereo not drawn),-13.35%
2,CCc1nc(CCNc2ncccn2)sc1C,-26.63%
3,CCOc1ccc(CN(C)C(=O)COc2ccc(C)nc2)cc1,-6.842%
4,Cn1cc(CN2C[C@@H]3COC[C@]3(C(=O)NCc3ccccn3)C2)cn1.O=C(O)C(F)(F)F.O=C(O)C(F)(F)F,-3.108%
5,Cc1ccoc1C(=O)N1C[C@@H]2COC[C@]2(CNS(C)(=O)=O)C1,15.9%
6,Cn1cc(CN2C[C@@H](N3CCCC3=O)[C@H]3OCCC[C@H]32)cn1,16.86%
7,Cc1ncccc1CNCC1COC2(CCCCC2)O1 (stereo not drawn),-0.2961%
8,CC(c1nc(C2CC2)no1)N1CCN(CCOCC(F)(F)F)CC1 (stereo not drawn),15.62%
9,CC(Oc1ccc(F)cc1F)C(=O)N1CCC2(CCCO2)CC1 (stereo not drawn),-4.107%
10,Cc1ccc(OCc2cccc(C(=O)N(C)C(C)CC#N)c2)cn1 (stereo not drawn),-5.236%
11,CNS(=O)(=O)c1cccc(CNC(=O)c2cnn(C)c2C)c1,-2.681%
12,COc1cccc(CNC(=O)CCOc2ccccc2C)c1,9.384%
13,CCn1cnc(NC(=O)N2CCC(c3ccc(F)cc3)C2)n1 (stereo not drawn),-5.373%
14,COc1ncccc1CNCc1c(C)nn(C)c1N1CCOCC1,134%
15,COc1ccc(-n2c(SCC(=O)O)nnc2-c2cn[nH]c2)cc1,-10.86%
16,CCc1nc(CN2CCCN(C(=O)c3cc(C)on3)CC2)cs1,-3.396%
17,Cc1ccc(C(=O)NC2CCN(C(=O)Nc3ccccn3)CC2)s1,106.5%
18,C[C@H]1C[C@H]2CN(C(=O)C3=CCCC3)CC[C@H]2O1,-4.42%
19,Cc1ccsc1C(=O)N1CC(C(=O)N2CCOCC2)C2(CCOCC2)C1 (stereo not drawn),-2.409%
20,CCOC(=O)N(C)C1CCN(Cc2csc(C)n2)CC1,-9.858%
21,Cc1nc(C)n(CC2CCCCN2CCS(C)(=O)=O)n1 (stereo not drawn),-3.909%
22,Cc1ccc(-n2cc(C)cn2)c(NC(=O)NC2(C)CCOC2)c1 (stereo not drawn),1.139%
23,CN1CCCc2c1nc1c(c2N)CCC1,99.68%
24,COCC1CN(C(=O)c2ccoc2)Cc2cnn(CC3CCOCC3)c21.O=C(O)C(F)(F)F (stereo not drawn),114.4%
25,Cc1ccsc1CN(C)Cc1ncccc1C(=O)O,8.285%
26,CC(C)c1nc(S(=O)(=O)N(C)c2cc(F)ccc2F)c[nH]1,7.665%

row,Structure (SMILES),Percent Effect
1,Cc1c(C(=O)NC(CN2CCCC2=O)c2ccccc2)cnn1C (stereo not drawn),-6.718%
2,CC(=O)c1cccc(-c2nc3c([nH]2)CCNC3)c1F,-6.254%
3,O=C(CC1CN(Cc2ccccc2)CCO1)Nc1ccccc1F (stereo not drawn),-6.692%
4,Cn1c(=O)ccn(CC(=O)NCC2Cc3ccccc3O2)c1=O (stereo not drawn),4.727%
5,Cc1nn(C)c(Cl)c1C1CCCN1C(=O)c1cccn1C (stereo not drawn),113.6%
6,CC(C)C(=O)NC1COC2(CCN(C(=O)c3ccc[nH]3)CC2)C1 (stereo not drawn),3.438%
7,c1ccc(-c2nnc(N3CCCC4(CCOC4)C3)s2)cc1 (stereo not drawn),56.2%
8,CCn1ccnc1CN1C[C@@H](NC(=O)C2CC2)[C@H](c2ccc(C)cc2)C1,-6.865%
9,CCc1nc(C)c(-c2nccn2CC2CCN(C3CCCC3)CC2)[nH]1,-19.3%
10,O=C(C[C@@H]1COC[C@H]2CN(C(=O)c3ccccn3)C[C@@H]12)N1CCCC1.O=C(O)C(F)(F)F,106.7%
11,O=C(O)C(=O)O.c1csc(-c2noc(C3CN(Cc4ccc5c(c4)CCO5)C3)n2)c1,26.44%
12,COCCNC(=O)C(C)S(=O)(=O)c1ccc(OC)cc1 (stereo not drawn),-5.557%
13,COc1c(CNC2CCc3c(F)cccc32)c(C)nn1C.Cl (stereo not drawn),125.6%
14,CS(=O)(=O)N1CC2(CCN(C3CCCCC3)C2)Cc2ccccc21 (stereo not drawn),120%
15,Cc1ccc(-c2noc(CN3CCOC(Cn4cncn4)C3)n2)cc1 (stereo not drawn),-2.106%
16,CC1CCCN(CCNC(=O)c2cncnc2C(C)C)C1 (stereo not drawn),11.51%
17,CCC(=O)CNC(=O)CCn1nc2ccccn2c1=O,-17.3%
18,O=C(c1cnc2c(c1)CCC2)N1CCCC(CO)(CC2CC2)C1 (stereo not drawn),-2.632%
19,CC(c1nccs1)N(C)C(=O)c1cc(CN(C)Cc2ccccc2)on1 (stereo not drawn),-3.289%
20,CC(=O)NCc1ccc(C(=O)N2CCCc3c(F)ccc(C)c32)o1,-10.88%
21,CCS(=O)(=O)N1CCCC2(CCCC(=O)N2C)C1 (stereo not drawn),-13.94%
22,O=C(NC(Cc1ccsc1)c1nccs1)C1CC1 (stereo not drawn),111.3%
23,CCC(O)C1CCN(C(=O)Nc2nc(-c3ccccc3)ns2)CC1 (stereo not drawn),-13.79%
24,Cl.NC(=O)CCc1cccc(C2CCNCC2)n1,115.3%
25,Cn1cc(-c2ncnc3c2CCN(C(=O)c2cnccn2)CC3)cn1,113%
